Most compounds without a hit are left out; they make up all but 6.9% or so of the library.
SW480 rereplic = inducers of DNA re-replication in SW480 colon cancer cells. SW480 DNA re-replication, Hoechst DNA content imaging, 48 h. Potency, µM (titrated, usually from 46.1 µM), inactives show top-dose re-replication activation, hits mostly activators. 1.8% of 340,000 active. AID 624297; note: potency is the fitted concentration of half-maximal effect; % of control where 0% means no effect; nearly all actives have a fitted effect of over 55% in size
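Image-based read-out: total Hoechst fluorescence of nuclei (405 nm excitation, 500-530 nm emission), with hits raising the fraction of high-intensity nuclei. SW480 colon cells incubated 48 hr with compounds at 37 C.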
MCF10A rereplic = DNA re-replication induction in MCF 10a cells; Potency, µM (top dose mostly 46.1 µM), inactives show at the top dose activity, positive = re-replication, usual class: activators; 2.9% of 350,000 active; AID 624296; MCF 10A DNA re-replication, Hoechst nuclear intensity, 48 h; note: potency is the fitted concentration of half-maximal effect; % of control where 0% means no effect; nearly all actives have a fitted effect of over 50% in size
KB-V1 cytotox = KB-V1 MDR subline cytotoxicity. AID 1347076. 3.4% of 400,000 active. KB-V1 MDR cells viability, CellTiter-Glo, 72 h. Potency, µM (titrated, usually from 46.1 µM), hits mostly cytotoxic; note: potency is the fitted concentration of half-maximal effect; % is set by controls: 0 for no effect and ±100 for the full control effect; nearly all actives have a fitted effect of over 60% in size
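In this primary screen, KB-V1 cells overexpressing P-gp are incubated with library compounds (lowest to highest concentration) for 72 h at 37 degrees C before a luminescent ATP viability read.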
S-ASM inh = blocks human secretory acid sphingomyelinase; P17405; placental ASM, HMU-PC fluorogenic substrate, 60 min; Potency, µM (doses to about 57.5 µM), without a hit: at the highest dose activity change, negative = inhibition, actives largely listed as inhibitors; 0.006% of 340,000 active; AID 504937; note: potency is the fitted concentration of half-maximal effect
Target sequence (P17405 47-631 limits assumed): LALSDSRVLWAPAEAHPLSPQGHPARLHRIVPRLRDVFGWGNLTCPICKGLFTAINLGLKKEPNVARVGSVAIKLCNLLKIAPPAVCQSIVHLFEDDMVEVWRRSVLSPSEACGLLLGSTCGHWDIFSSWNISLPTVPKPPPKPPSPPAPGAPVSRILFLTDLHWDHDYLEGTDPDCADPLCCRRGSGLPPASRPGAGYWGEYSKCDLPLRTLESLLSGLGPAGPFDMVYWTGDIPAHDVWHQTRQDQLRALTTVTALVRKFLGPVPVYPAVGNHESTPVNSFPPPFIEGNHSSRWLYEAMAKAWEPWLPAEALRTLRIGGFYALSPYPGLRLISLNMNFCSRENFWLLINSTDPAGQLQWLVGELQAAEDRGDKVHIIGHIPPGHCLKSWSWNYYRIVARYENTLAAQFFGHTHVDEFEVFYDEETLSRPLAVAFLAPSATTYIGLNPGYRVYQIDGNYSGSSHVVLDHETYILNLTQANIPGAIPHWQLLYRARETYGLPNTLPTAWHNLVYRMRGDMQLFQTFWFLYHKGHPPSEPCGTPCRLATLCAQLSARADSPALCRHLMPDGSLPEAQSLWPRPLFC
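Fluorescence read-out (Ex 386 nm, Em 447 nm) after stopping the reaction at pH 10. Enzyme: ASM from human placenta; substrate HMU-PC0, 9 uM final; 60 min, 37 °C. Compound preincubation 10 min, ambient temperature.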
Giardia killer = Giardia lamblia killing; 0.15% of 340,000 active; activity change, % at 7.66 µM, hits read low; AID 540267; Giardia lamblia trophozoite viability; in the data active = activity change below about -80%; inconclusive = between about -30% and that limit;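 note: parasites exposed to compound for two days anaerobically before the ATP read; % is set by controls: 0 for no effect and ±100 for the full control effect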
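Each well holds 100 Giardia trophozoites and compound. After two days (48 hrs) at 37 deg C in anaerobic conditions, ATP is quantified by luminescence.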
KB-3-1 cytotox = KB-3-1 parental cell cytotoxicity. KB-3-1 viability, CellTiter-Glo ATP luminescence, 72 h. Potency, µM (series often up to 46.1 µM), usual class: cytotoxic. 1.4% of 400,000 active. AID 1347075; note: potency is the fitted concentration of half-maximal effect; % is set by controls: 0 for no effect and ±100 for the full control effect; nearly all actives have a fitted effect of over 60% in size
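Cytotoxicity measured as CellTiter-Glo luminescence after 72 h at 37 C. Compound titrations were pinned onto drug-naive KB-3-1 parental adenocarcinoma cells grown in DMEM with 10% FBS, and normalized data fitted to concentration-response curves.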
Starred values were filed as active, the others as inactive; ! = not active in a repeat. Unless noted, calls come from the whole dose curve; as a rule, active = well fitted curve in the direction sought with a large enough effect; inconclusive = small, poorly fitted or top-dose-only effect, or another doubt; inactive = no such curve, though single readings can be large; an effect the other way counts as inactive or inconclusive.

How did COc1cccc(NC(=O)CN2CCN(c3ccc(F)cc3)CC2)c1 do in these assays?
SW480 rereplic: -1%; MCF10A rereplic: 2%; KB-V1 cytotox: inactive; S-ASM inh: -1%; Giardia killer: -7; KB-3-1 cytotox: inactive

Results for CCCn1c(SCC(=O)c2ccc3c(c2)NC(=O)CO3)nc2ccccc21 ?
SW480 rereplic: 0%; MCF10A rereplic: inconclusive; KB-V1 cytotox: inactive; S-ASM inh: -2%; Giardia killer: 1; KB-3-1 cytotox: inactive

What do the screens show for `COCc1c(C(=O)NCCOc2ccc(Cl)cc2)oc2ccccc12`?
SW480 rereplic: 0%; MCF10A rereplic: 9%; KB-V1 cytotox: inactive; S-ASM inh: -1%; Giardia killer: inconclusive; KB-3-1 cytotox: inactive

How did Cc1cc(C)cc(OC(C)C(=O)Nc2nonc2-c2ccc(Br)cc2)c1 (centres undefined) do in these assays?
KB-V1 cytotox: inactive; KB-3-1 cytotox: inactive

What do the screens show for `CCCCN1CC(O)=C(c2nc3ccccc3[nH]2)C1=N`?
SW480 rereplic: 23%; MCF10A rereplic: inconclusive; KB-V1 cytotox: inactive; S-ASM inh: 1%; Giardia killer: 2; KB-3-1 cytotox: inactive

How did Cc1nn(Cc2ccc(Cl)cc2)c(C)c1NC(=O)c1cc(-c2ccc3c(c2)OCO3)on1 do in these assays?
SW480 rereplic: inconclusive; MCF10A rereplic: 4.6µM*; KB-V1 cytotox: inactive; S-ASM inh: -2%; Giardia killer: -3; KB-3-1 cytotox: 4.1µM*

What do the screens show for `COc1cc2c(OC(C)=O)c3c(c(-c4ccc5c(c4)OCO5)c2cc1OC)C(=O)OC3`?
SW480 rereplic: 6%; MCF10A rereplic: inconclusive; KB-V1 cytotox: inconclusive; S-ASM inh: 31%; Giardia killer: -5; KB-3-1 cytotox: 3.3µM*!

What do the screens show for `CCCSC1=NC2(CCN(C(=O)NC3CCCCC3)CC2)N=C1c1ccc(C)cc1`?
KB-V1 cytotox: inactive; KB-3-1 cytotox: inconclusive

Results for CCc1ccccc1N(C)C(=O)C1CCCN(c2ncnc3c2nc2n3CCCCC2)C1 (centres undefined) ?
KB-V1 cytotox: inconclusive; KB-3-1 cytotox: inactive

How did Cc1cc(C)c(S(=O)(=O)Nc2ccccc2-c2ccccc2)c(C)c1 do in these assays?
SW480 rereplic: 10%; MCF10A rereplic: inconclusive; KB-V1 cytotox: 18µM*; S-ASM inh: -9%; Giardia killer: 9; KB-3-1 cytotox: inconclusive

How did Cc1nn(Cc2c(F)c(F)c(F)c(F)c2F)c(C)c1NC(=O)c1ccc(COc2ccc(Cl)cc2Cl)o1 do in these assays?
SW480 rereplic: inconclusive; MCF10A rereplic: inconclusive; KB-V1 cytotox: 18µM*; S-ASM inh: -24%; Giardia killer: 11; KB-3-1 cytotox: inconclusive

What do the screens show for `CCN(CC)c1ccc(NC(=O)c2cnccn2)cc1S(=O)(=O)Nc1ccc(OC)cc1`?
SW480 rereplic: inconclusive; MCF10A rereplic: inconclusive; KB-V1 cytotox: 4.1µM*; S-ASM inh: -7%; Giardia killer: 26; KB-3-1 cytotox: inconclusive

How did O=C(CCC1N=C2c3ccccc3N=C(SCc3ccc(Cl)cc3)N2C1=O)NCc1ccco1 (centres undefined) do in these assays?
SW480 rereplic: inconclusive; MCF10A rereplic: inconclusive; KB-V1 cytotox: 6.5µM*; S-ASM inh: 2%; Giardia killer: 1; KB-3-1 cytotox: inconclusive

Results for CN1CCN(CCCNc2c(C=O)c(=O)[nH]c3ccccc23)CC1 ?
SW480 rereplic: -16%; MCF10A rereplic: 7%; KB-V1 cytotox: inactive; S-ASM inh: 4%; Giardia killer: 8; KB-3-1 cytotox: inactive

What do the screens show for `O=C(CCNS(=O)(=O)c1cccc2nonc12)Nc1ccc(F)cc1`?
KB-V1 cytotox: inactive; KB-3-1 cytotox: inactive

Results for CCc1cccc(N2C(=O)N(CC(=O)NCc3cccc(OC)c3OC)c3ccccc3S2(=O)=O)c1 ?
KB-V1 cytotox: inactive; KB-3-1 cytotox: inactive

Results for Cc1ccc(N(CC(=O)Nc2cccc(F)c2)S(=O)(=O)c2cccs2)cc1 ?
KB-V1 cytotox: inactive; KB-3-1 cytotox: inactive

What do the screens show for `COc1cccc(CNC(=O)Cc2ccc(-n3c(=O)[nH]c4ccccc4c3=O)cc2)c1`?
SW480 rereplic: inconclusive; MCF10A rereplic: inconclusive; KB-V1 cytotox: inconclusive; S-ASM inh: 3%; Giardia killer: 18; KB-3-1 cytotox: 4.1µM*

Results for CN1CCN(c2ccc(NC(=O)COc3ccc4ccccc4c3)cc2)CC1 ?
SW480 rereplic: inconclusive; MCF10A rereplic: 16µM*; KB-V1 cytotox: inconclusive; S-ASM inh: -5%; Giardia killer: 11; KB-3-1 cytotox: inactive

How did CC1(C(=O)Nc2ccccc2)Cc2c(-c3cccc(C(N)=O)c3)ccnc2O1 (centres undefined) do in these assays?
KB-V1 cytotox: inactive; KB-3-1 cytotox: inactive

Results for CCOC(=O)c1cnc2ccc(OCC)cc2c1N1CCN(c2cccc(Cl)c2)CC1 ?
KB-V1 cytotox: inactive; KB-3-1 cytotox: inconclusive

What do the screens show for `O=C(Nc1ccc(Cl)cc1C(F)(F)F)C(Sc1nnc(-c2cccs2)o1)c1ccccc1` (centres undefined)?
MCF10A rereplic: 1.6µM*; KB-V1 cytotox: 15µM*; S-ASM inh: -1%; Giardia killer: 4; KB-3-1 cytotox: inconclusive

How did CSc1ccc(Cn2c(C)c(C(=O)NCc3cccc(Cl)c3)sc2=O)cc1 do in these assays?
KB-V1 cytotox: 9.2µM*; KB-3-1 cytotox: inactive

Results for COc1ccc(C2C(C#N)=C(N)N(c3sc4c(c3C#N)CCCC4)C3=C2C(=O)CC(C)(C)C3)cc1 (centres undefined) ?
SW480 rereplic: 4%; MCF10A rereplic: 20%; KB-V1 cytotox: 5.8µM*; S-ASM inh: -2%; Giardia killer: -3; KB-3-1 cytotox: inactive

What do the screens show for `CC(C)(C)OC(=O)N1CCC(c2c(C(=O)NC3CCN(Cc4ccccc4)CC3)cnn2-c2ccc(F)cc2F)CC1`?
KB-V1 cytotox: inactive; KB-3-1 cytotox: inactive

Results for COC(=O)C1=C(c2ccccc2)c2ccccc2S(=O)(=O)N1CC(=O)Nc1ccccc1Cl ?
KB-V1 cytotox: inactive; KB-3-1 cytotox: inactive

Results for O=S(=O)(Nc1cccc2ccccc12)N1CCCC1 ?
SW480 rereplic: 5%; MCF10A rereplic: 8.2µM*; KB-V1 cytotox: inconclusive; S-ASM inh: 4%; Giardia killer: -2; KB-3-1 cytotox: inactive

High-throughput results (PubChem BioAssay)
